Screening data (PubChem BioAssay)
Compounds with a hit are over-represented: about 8.7% of the library has one in this group of screens.
Vaccinia mCherry: qHTS for Stage-Specific Inhibitors of Vaccinia Orthopoxvirus: mCherry Reporter Primary qHTS; Vaccinia virus mCherry reporter infection, fluorescence; Potency, µM (titrated, usually from 36.5 µM), for the others: at the highest dose activity change, negative = inhibition, usual class: inhibitors; 310,000 tested, 0.63% active; AID 720579, 2013; calls by dose curve; tested in A549 cells; also: nearly all actives have a fitted effect of over 35% in size
Pf growth 96h: Primary qHTS for delayed death inhibitors of the malarial parasite plastid, 96 hour incubation. Potency, µM (series often up to 28.7 µM), for inactives: at the highest dose activity change, negative = inhibition, actives largely listed as inhibitors. P. falciparum luciferase reporter growth, 96 h. 320,000 tested, 6.9% active
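Parasite growth measured via integrated firefly luciferase reporter in P. falciparum. Infected erythrocytes at 2% hematocrit, 0.05% parasitemia final were treated 96 hours at 37 C under 5% CO2, and luminescence was read.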
Pf growth 48h: Primary qHTS for delayed death inhibitors of the malarial parasite plastid, 48 hour incubation; P. falciparum luciferase growth in erythrocytes, 48 h; 310,000 tested, 5.9% active; AID 504832, 2011; Potency, µM (series often up to 28.7 µM), for inactives: at the top dose activity change, negative = inhibition, hits mostly inhibitors
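Erythrocytes infected with P. falciparum carrying an integrated firefly luciferase reporter (2% hematocrit, 0.1% parasitemia final) were exposed to compounds in RPMI 1640 with 0.5% Albumax at 37 C, 5% CO2. Growth inhibition was scored as reduced luminescence.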
Vaccinia Venus: qHTS for Stage-Specific Inhibitors of Vaccinia Orthopoxvirus: Venus Reporter Primary qHTS; AID 720580, 2013; 330,000 tested, 0.46% active; Vaccinia virus Venus reporter expression, fluorescence; Potency, µM (highest dose often 36.5 µM), inactives show top-dose activity change, negative = inhibition, usual class: inhibitors; calls by dose curve; tested in A549 cells; also: nearly all actives have a fitted effect of over 30% in size
AMA1 RON2 block: qHTS for Inhibitors of AMA1-RON; Towards Development of Antimalarial Drug Lead: Primary Screen; Plasmodium falciparum AMA1 (3D7) - RON2 peptide interaction; AlphaScreen AMA1-biotinylated RON2 peptide binding; Potency, µM (titrated, usually from 58.2 µM), inactives show at the top dose activity change, negative = inhibition, actives largely listed as inhibitors; 360,000 tested, 0.2% active;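 also: 0% = vehicle wells and -100% = peptide control; nearly all actives have a fitted effect of over 45% in size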
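AMA1 (3D7) with his tag at 25 nM final met compounds first, then biotinylated RON2 peptide at 25 nM; detection used donor plus acceptor beads, 10 µg/mL apiece, read by AlphaScreen after 30 min at room temperature.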
* marks the source's active call; other numbers are inactive results; [ ] = remark or other dose. Unless noted, calls follow the shape of the dose curve; as a rule, active = well fitted curve in the direction sought with a large enough effect; inconclusive = small, poorly fitted or top-dose-only effect, or another doubt; inactive = no such curve, though single readings can be large; an effect the other way counts as inactive or inconclusive. Unless noted, % is scaled to controls: 0 for no effect and ±100 for the full control effect; potency is read from the fitted curve at half-maximal effect.

How did COc1ccc(/C=N/NC(=O)c2cc(C(C)(C)C)[nH]n2)cc1COc1ccc(F)cc1F do in these assays?
Vaccinia mCherry: -14.9%; Pf growth 96h: 13.1µM*; Pf growth 48h: inconclusive; Vaccinia Venus: inconclusive; AMA1 RON2 block: -1.6%

How did COc1ccc(-c2csc3nc(C)nc(N4CCC(C)CC4)c23)cc1OC do in these assays?
Vaccinia mCherry: inconclusive; Pf growth 96h: -22.1%; Pf growth 48h: -5.8%; Vaccinia Venus: inconclusive; AMA1 RON2 block: inconclusive

What do the screens show for `CCC1=C(OC(=O)N(CC)CC)N2C(=O)OC(=NCCOC)[C@]2(Cc2ccccc2)[C@H]2C1=CC[C@H]1C(=O)NC(=O)[C@H]12`?
Vaccinia mCherry: inactive; Pf growth 96h: inconclusive; Pf growth 48h: 9.28µM*; Vaccinia Venus: -7.0%; AMA1 RON2 block: -11.4%

Results for O=C(O)[C@@H]1[C@@H]2C[C@H]3c4[nH]c5ccccc5c4CCN3C[C@@H]2CC[C@@H]1O ?
Pf growth 96h: 5.73µM*; Pf growth 48h: inconclusive

How did Cc1cc(F)ccc1S(=O)(=O)Nc1ccc2c(c1)CCCN2C(=O)c1cccs1 do in these assays?
Vaccinia mCherry: -28.1%; Vaccinia Venus: -26.6%

How did O=C1C=C(c2cccc(Br)c2)C[C@@H](c2ccc(Cl)cc2)C1 do in these assays?
Vaccinia mCherry: -7.8%; Vaccinia Venus: -16.9%; AMA1 RON2 block: -7.1%

How did COc1cccc(/C=N/Nc2nnc(C)n2N)c1O do in these assays?
Vaccinia mCherry: 7.08µM*; Pf growth 96h: 7.6%; Pf growth 48h: -26.3%; Vaccinia Venus: inconclusive; AMA1 RON2 block: 92.6%

How did CC(=O)NCCCNc1ccc([N+](=O)[O-])cc1 do in these assays?
Vaccinia mCherry: -18.1%; Pf growth 96h: 1.5%; Pf growth 48h: 75.8%; Vaccinia Venus: -3.4%; AMA1 RON2 block: 17.5%

Results for C/C1=C\[C@@H](C)C/C=C/[C@H]2[C@@H]3O[C@]3(C)[C@@H](C)[C@H]3[C@H](Cc4c[nH]c5ccccc45)NC(=O)[C@]32C(=O)/C=C/C(=O)[C@@H]1O ?
Vaccinia mCherry: inconclusive; Pf growth 96h: 59.3%; Pf growth 48h: 0.294µM*; Vaccinia Venus: inconclusive; AMA1 RON2 block: -21.3%

How did O=C(CCNS(=O)(=O)c1ccccc1F)N1CCN(S(=O)(=O)c2cccc(F)c2)CC1 do in these assays?
Vaccinia mCherry: -16.2%; Pf growth 96h: inconclusive; Pf growth 48h: inconclusive; Vaccinia Venus: -7.1%; AMA1 RON2 block: 12.1%

How did COc1ccc2ccccc2c1/C=N/NC(=S)Nc1cc(S(=O)(=O)N2CCOCC2)ccc1N1CCOCC1 do in these assays?
Vaccinia mCherry: -13.0%; Pf growth 96h: 1.65µM*; Pf growth 48h: 5.22µM*; Vaccinia Venus: -13.3%; AMA1 RON2 block: 62.8%

How did COc1ccc(NC(=O)c2oc3ccccc3c2NC(=O)C2CC2)c(OC)c1 do in these assays?
Vaccinia mCherry: -5.4%[7.34 µM]; Pf growth 96h: -14.8%; Pf growth 48h: 0.0%; Vaccinia Venus: 8.6%[7.34 µM]; AMA1 RON2 block: 4.47µM*

How did COc1ccc(-c2nnn(CC(=O)N(Cc3ccccc3Cl)C(C(=O)NCC3CCCO3)c3ccco3)n2)cc1OC (stereo not drawn) do in these assays?
Pf growth 96h: 18.9%; Pf growth 48h: 9.28µM*; AMA1 RON2 block: 5.3%

Results for Cc1c(CNC2CCCCCC2)c(C(=O)O)c(C)n1Cc1ccc(F)cc1Cl ?
Vaccinia mCherry: -9.5%; Vaccinia Venus: -1.3%

Results for COc1ccc(C(=N/O)/C(=N/O)c2ccc(OC)cc2)cc1 ?
Vaccinia mCherry: -7.1%; Pf growth 96h: -3.3%; Pf growth 48h: -3.8%; Vaccinia Venus: -7.6%; AMA1 RON2 block: -1.9%

Results for Cc1nn(-c2ccccc2[N+](=O)[O-])c(=O)c2ccccc12 ?
Vaccinia mCherry: -3.1%; Pf growth 96h: 8.8%; Pf growth 48h: 44.5%; Vaccinia Venus: -4.4%; AMA1 RON2 block: 6.1%

Results for COc1cccc(Cn2c(NCc3ccc(C)cc3)nc3c2c(=O)n(C)c(=O)n3C)c1 ?
Vaccinia mCherry: inactive; Vaccinia Venus: -5.0%

Results for C=CCNC(=S)NC1CC(C)(C)NC(C)(C)C1 ?
Vaccinia mCherry: -10.6%; Pf growth 96h: 10.4µM*; Pf growth 48h: 10.4%; Vaccinia Venus: -1.0%; AMA1 RON2 block: -9.8%

How did CC1Oc2ccccc2N(CC(=O)N2CCCc3ccccc32)C1=O (stereo not drawn) do in these assays?
Pf growth 96h: 9.28µM*; Pf growth 48h: -20.8%; AMA1 RON2 block: -2.6%

Results for CN1N/C(=C\c2ccccc2)N=C2C(=O)N(C)C(=O)N=C21 ?
Vaccinia mCherry: 7.94µM*; Vaccinia Venus: 8.91µM*

How did C#CCOCCOCCOCCNc1nc(N2CCN(C(=O)[C@H](CCCN=C(N)N)n3cc(C(N)[C@@H](C)CC)nn3)CC2)nc(N2CCN(C(=O)[C@H](CCCCN)n3cc([C@@H](N)CC(N)=O)nn3)CC2)n1 (stereo partly drawn) do in these assays?
Vaccinia mCherry: -21.1%; Vaccinia Venus: 4.9%; AMA1 RON2 block: 20.8%

What do the screens show for `COc1cccc(NC(=O)c2cccc(C(=O)Nc3cccc(OC)c3)n2)c1`?
Vaccinia mCherry: -21.2%; Pf growth 96h: inconclusive; Pf growth 48h: 44.1%; Vaccinia Venus: -4.3%; AMA1 RON2 block: 13.1%

Results for COc1ccc(C(C(=O)NC2CCCCC2)N(C(=O)Cc2c[nH]c3ccccc23)c2ccccc2C)cc1OC (stereo not drawn) ?
Vaccinia mCherry: -29.7%; Pf growth 96h: 13.1µM*; Pf growth 48h: inconclusive; Vaccinia Venus: inconclusive; AMA1 RON2 block: -12.8%[2.32 µM]

Results for O=C(c1cnn(-c2nccc(-c3ccco3)n2)c1C1CC1)N1CCCCC1c1cccnc1 (stereo not drawn) ?
Vaccinia mCherry: -0.1%; Vaccinia Venus: 2.5%

Results for S=c1ncc2n[nH]nc2[nH]1 ?
Vaccinia mCherry: 22.2%; Vaccinia Venus: -5.8%

How did O=C(Nc1nc(-c2ccccn2)cs1)c1ccccc1-n1cnnn1 do in these assays?
Vaccinia mCherry: 1.26µM*; Pf growth 96h: 1.65µM*; Pf growth 48h: inconclusive; Vaccinia Venus: -24.9%; AMA1 RON2 block: -30.3%

How did O=C(Nc1ccc(Cl)cc1)C1CCCN(S(=O)(=O)c2ccc3[nH]c(=O)ccc3c2)C1 (stereo not drawn) do in these assays?
Vaccinia mCherry: -3.5%; Vaccinia Venus: 5.9%

How did O=C(O)Cc1ccc(NC2(c3ccccc3)C(=O)c3ccccc3C2=O)cc1 do in these assays?
Vaccinia mCherry: 9.4%; Vaccinia Venus: 6.1%

Results for Cc1cc(O)c(C(c2cccc(F)c2)N2CCC(C)CC2)c(=O)n1Cc1ccco1 (stereo not drawn) ?
Vaccinia mCherry: -15.9%; Vaccinia Venus: -8.2%

How did Cc1cc2nccc(/C=C/c3ccc(N(C)C)cc3)c2cc1C do in these assays?
Vaccinia mCherry: inactive; Vaccinia Venus: 0.8%

What do the screens show for `Cc1ccccc1C(=O)N1CCN(c2ccc([N+](=O)[O-])c(NCc3ccco3)c2)CC1`?
Vaccinia mCherry: inconclusive; Pf growth 96h: inconclusive; Pf growth 48h: 13.1µM*; Vaccinia Venus: -29.5%; AMA1 RON2 block: -0.5%
